# GPR151 ag = activators of human GPR151, primary screen, cell-based, PathHunter beta-arrestin, luminescence; PathHunter beta-arrestin GPR151 cells; activation, % at 11.2 µM; 650,000 compounds, 1% hits; AID 1508602, 2020; in the data active = activation above about 4.9%;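 note: 0% = median of compound wells and 100% = cells with positive control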
# TEAD-YAP block = TEAD-YAP interaction inhibition, primary screen, TEAD-YAP interaction inhibitor project, luminescence, HEK-TIYL cells; TEAD-Gal4/YAP UAS-luciferase luminescence; 640,000 compounds, 1.4% hits; inhibition, % at 9.12 µM; in the data active = inhibition above about 32%;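 note: 0% = median of test compound wells and 100% = reference inhibitor wells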
# MITF inh = MITF inhibitors, primary screen, biochemical, AlphaScreen, human. 650,000 compounds, 0.91% hits. inhibition, % at 2.6 µM. AlphaScreen MITF homodimerization, bead proximity signal. Microphthalmia-associated transcription factor (Homo sapiens), O75030. AID 1259374, 2018; in the data active = inhibition above about 50%;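 note: 0% = vehicle wells with protein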
# Target sequence (O75030 whole entry, looked up): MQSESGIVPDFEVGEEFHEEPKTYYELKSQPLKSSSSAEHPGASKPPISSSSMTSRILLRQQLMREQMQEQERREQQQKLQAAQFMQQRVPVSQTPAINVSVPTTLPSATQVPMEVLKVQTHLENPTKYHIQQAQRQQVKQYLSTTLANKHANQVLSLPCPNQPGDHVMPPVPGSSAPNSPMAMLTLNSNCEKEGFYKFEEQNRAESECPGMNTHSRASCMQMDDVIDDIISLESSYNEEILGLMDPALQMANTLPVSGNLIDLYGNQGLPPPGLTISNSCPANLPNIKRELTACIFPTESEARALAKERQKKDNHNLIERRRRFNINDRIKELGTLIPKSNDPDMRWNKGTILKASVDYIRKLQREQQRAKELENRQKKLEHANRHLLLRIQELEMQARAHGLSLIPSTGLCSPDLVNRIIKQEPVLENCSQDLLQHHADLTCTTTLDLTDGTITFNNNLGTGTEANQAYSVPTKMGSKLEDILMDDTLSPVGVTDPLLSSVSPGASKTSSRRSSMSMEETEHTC
# FBW7 act = FBW7 E3 ligase activators, primary screen, biochemical, AlphaScreen, human. AlphaScreen FBW7–phospho-cyclin E peptide binding, activator screen. F-box/WD repeat-containing protein 7 (Homo sapiens), Q969H0. 650,000 compounds, 0.13% hits. normalized activity (activation), % at 26.1 µM; in the data active = normalized activity above about 1.9%;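 note: purified mutant Fbw7 with reduced substrate affinity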
# An asterisk follows results filed as active. Only some compounds are listed: those with a hit (about 3.5% of all), similar ones and a draw of the others.
SMILES,GPR151 ag,TEAD-YAP block,MITF inh,FBW7 act
CCc1ccc(C2NC(=O)NC(C)=C2C(=O)OCc2ccc3c(c2)OCO3)cc1 (stereo not drawn),-1,55*,-3,0
CN(C)CCNc1nc(-c2ccccc2)nc2ccccc12,0,-14,-2,0
COc1cc(/C=C2/SC(=S)N(CCC(=O)O)C2=O)ccc1O,-6,32*,23,0
COc1cccc(/C=N/NC(=O)c2ccc(Cn3nc(C)cc3C)cc2)c1O,0,53*,29,0
COc1ccc2occ(C(=O)c3oc4ccc(Cl)cc4c3N)c2c1,-1,57*,-10,0
O=C(Cn1cncn1)N/N=C/c1cc(Br)ccc1O,-1,17,57*,-1
CCSc1nc2sccn2c(=O)c1C(=O)Nc1cc(-c2ccccc2)nn1C,1,-1,6,0
Cc1cccc(N2C(=O)NC3CC2(C)Oc2ccccc23)c1C (stereo not drawn),1,7,7,0
COc1cccc(-c2cnn3ccc(NCc4cccnc4)nc23)c1,2,1,-8,-1
Cc1ccn2cc(-c3ccc(I)cc3)nc2c1,-5,79*,6,0
Cc1ccccc1C(c1ncccc1C)N(C)C(=O)C1CCN(C(=O)N2CCCC2)CC1 (stereo not drawn),1,16,-10,0
CCOc1ccc2nc(NC(=O)C(C)(C)C)sc2c1,0,63*,8,0
CC[C@H](C)[C@@H]1NC(=O)[C@H]2CN(CC3CC3)CCN2C1=O,0,5,2,0
CC(=O)N1CCC(N(CCCOC(C)C)C(=S)Nc2ccc(C)c(Cl)c2)CC1,-1,6,14,0
Cc1nc(NC(=O)CSc2ncccc2-c2nc3ccccc3[nH]2)sc1C,1,73*,-13,0
CCCCN1C(=O)c2cccc3c(NC(=O)c4ccc(C#N)cc4)ccc1c23,-2,48*,13,0
O=C(NCCn1ncc2c(N3CCN(c4ccccc4)CC3)ncnc21)c1ccccc1F,0,48*,-12,0
O=C(c1n[nH]c2c1CCCC2)N1CCn2cc(C(F)(F)F)nc2C1,0,8,13,0
COc1cc(/C=N/Nc2ccccc2[N+](=O)[O-])cc(Br)c1O,-5,-54,9,0
O=C(O)CN1C(=O)/C(=C\c2ccc(O)cc2O)SC1=S,-3,-6,87*,0
Cc1cc(Cl)ccc1NC(=O)CN(c1c(C)cccc1C)S(C)(=O)=O,1,-15,-11,0
O=c1[nH]c(=O)n(-c2ccccc2)c(O)c1/C=C/c1ccc2ccccc2n1,-1,2,-1,0
CCn1cc(/C=C/C(=O)c2ccc(O)cc2)c(C)n1,0,86*,7,0
CCc1c(-c2ccccc2)n(CC(O)c2ccccc2)c2nc3c(c(=O)n(C)c(=O)n3C)n12 (stereo not drawn),3,39*,10,0
O=C1c2ccccc2C(=O)N1CCCCN(C(=O)c1ccc([N+](=O)[O-])cc1)c1ccc(Cl)cc1,-2,-10,1,0
SMILES,GPR151 ag,TEAD-YAP block,MITF inh,FBW7 act
CC(C)CS(=O)(=O)Nc1ccc2c(c1)N(C(=O)c1cccs1)CC2,0,-2,6,0
NN1C(=O)/C(=C\c2ccco2)SC1=S,-1,2,75*,0
CN(C)S(=O)(=O)c1ccc(C(=O)O)o1,-1,3,4,1
CCOc1ccc(S(=O)(=O)Nc2cc3c(C(=O)OC(C)C)c(C)oc3c3ccccc23)cc1,1,-14,17,1
COC(=O)COc1ccc(C=C2C(=O)NC(=S)NC2=O)cc1Br,1,8,2,0
O=C(CCN1C(=O)C2CC2C1=O)c1ccccc1 (stereo not drawn),0,-21,0,0
CC(C)N(CCNc1nc(Nc2cccnc2)nc2c1ncn2-c1ccsc1)C(C)C,1,35*,-5,0
Cc1cc(C)n(-c2nc(-c3ccccc3)cc(=O)n2CC(=O)N2CCCCCC2)n1,1,-5,-6,0
CCN1C(=O)/C(=C\c2cccc(O)c2)C(C(=O)OC)=C1C,0,5,0,0
CN(C)S(=O)(=O)c1ccc(NC(=O)CSc2nc(N)cc(=O)[nH]2)cc1,-1,1,7,0
CN1/C(=C\C(=O)CSc2nccc(=O)[nH]2)C(C)(C)c2ccccc21,2,0,14,0
O=C(CCl)NC(C1CCCCC1=O)C(Cl)(Cl)Cl (stereo not drawn),0,42*,-17,0
O=C(O)Cc1ccc(Nc2nccc(-c3ccccc3)n2)cc1,0,53*,17,0
CCc1c(C(=O)c2ccccc2)oc2ccc3c(C)cc(=O)oc3c12,0,41*,-6,0
Cc1cncc2cccc(NC3CCN(C(=O)[C@H](C)O)CC3)c12,0,5,11,-1
CC(=O)Nc1ccc(C(=O)NCC(=O)OCc2ccc(C(=O)c3ccccc3)cc2)cc1,1,44*,3,0
O=C(Nc1ccc(Oc2ccccc2)cc1)c1ccc(F)c(S(=O)(=O)NCc2ccccc2Cl)c1,1,41*,1,0
Cc1cc(S(=O)(=O)N(C)C2CCCCC2)ccc1-n1cnnn1,-1,52*,4,0
COC(=O)Cc1nc(NCc2ccccc2)c2c(C)c(C)sc2n1,1,67*,8,1
CC(C)OC(=O)CSc1nc2c(c(-c3ccc(O)cc3)c1C#N)CCCC2,1,48*,4,0
Cc1ccc(N2CC(NC(=O)c3ccccc3C(F)(F)F)CC2=O)cc1C (stereo not drawn),1,-3,-2,0
Oc1ccc(-c2cnc3ccc(NCc4ccc(F)cc4)nn23)cc1,0,40*,-18,0
Cc1cc(Nc2cc(Nc3ccccc3C(N)=O)ccn2)ccc1N1CCOCC1,2,34*,17,0
COc1cccc(C(=O)N2CCN(Cc3ccc4ccccc4c3)CC2)c1,-1,9,7,0
CC(C)(C)c1ccc(C(=O)O/N=C(\N)c2ccccc2)cc1,0,86*,-1,0
SMILES,GPR151 ag,TEAD-YAP block,MITF inh,FBW7 act
S=C1NNC(c2ccc3c(c2)OCO3)NN1,0,-19,17,0
O=C1COc2ccc(C(=O)COC(=O)c3cc(O)c(O)c(O)c3)cc2N1,2,2,82*,0
CC(=O)c1cccc(CN2CCN(Cc3cccc(C)n3)C(CCO)C2)c1 (stereo not drawn),-1,-10,-4,0
COc1ccccc1NC(=O)N1CCC(c2nc3ccc(C)cc3[nH]2)CC1,0,64*,-3,0
CC(C)n1c(Nc2ccc(-n3ccnc3)cc2)nc2c(Nc3ccccc3)ncnc21,-6,49*,1,0
COc1ccccc1/C=C/c1nn2c(Cn3cnc4ccccc43)nnc2s1,1,48*,1,0
CSc1nnc2c(n1)OC(c1cc([N+](=O)[O-])ccc1O)N(C(C)=O)c1ccccc1-2 (stereo not drawn),1,4,26,1
O=C(COc1c(Cl)cc(Cl)cc1[N+](=O)[O-])N/N=C/c1ccccc1[N+](=O)[O-],0,-4,1,0

# Screens: PubChem BioAssay, The Scripps Research Institute Molecular Screening Center
